For 13 molecules, relative growth results are on record in the supplement of paper PMC12067926.

Test in all cases: relative growth (AUC of 72 h growth curve relative to DMSO control, dAUC) (ratio); higher = more growth (less inhibition), active = hit call of the paper
Holding throughout (details): 20 µM

The subject of one assay is Community 7. The method in brief:
(§1)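 Relative growth (dAUC) is the spline-integrated area under the growth curve divided by the mean of the DMSO-only control wells. Cultures were isolates from Icelandic stream sediments and Silwood Park soil, plus whole sediment communities, grown to carrying capacity in Luria–Bertani medium and diluted 1:100 into 96-well plates containing each chemical at 20 µM (1% DMSO). A600 was read hourly for 72 h on a plate reader, with brief shaking before each read, and values were averaged over three biological replicates.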

The test system of the next assay is Community 8. The method in brief: as §1
The test system of a further assay is Community 9. The gist of the method:
as §1

The subject of assay [1] is Flavobacterium 1 (Flavobacterium glaciei). The method in brief: as §1
Assay [2] has as its system Flavobacterium 2 (Flavobacterium succinicans). The gist of the method: as §1
In assay [3] the test system is Hymenobacter 1 (Hymenobacter glaciei). The method in brief:
as §1

Assay [4] deals with Microbacterium 1 (Microbacterium arborescens). The gist of the method:
as §1

The subject of assay [5] is Neobacillus 1 (Neobacillus soli). The gist of the method: as §1
Assay [6] deals with Oryzobacter 1 (Oryzobacter terrae). The gist of the method:
as §1

The test system of assay [7] is Paenibacillus 1 (Paenibacillus castaneae). The method in brief:
as §1

Unmarked numbers belong to inactive results.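 Rule for the calls: active = growth AUC significantly below the DMSO wells by Dunnett test; inactive = the rest.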

Regarding `C/C(=N\C#N)N(C)Cc1ccc(Cl)nc1`, the relative growth was 1.02 with Community 7; 1.05 with Community 8; 0.986 with Community 9; 0.92 in assay [1]; 1.02 in assay [2]; 0.997 in assay [3]. Also, the relative growth in [4] was 0.997; in assay [5], 0.993; in [6], 1.07; in assay [7], 1.06.

Turning to `COP(=S)(OC)Oc1nc(Cl)c(Cl)cc1Cl`, the relative growth in the assay with Community 7 was 1.04; in the assay on Community 8, 1.06; in the assay on Community 9, 1.03; in assay [1] it was 0.348 (active); in [2], 0.97; in assay [3] it was 0.99. In addition, the relative growth in [4] was 1.04; in assay [5], 1.01; in assay [6], 1.05; in assay [7] it was 0.874.

For the molecule `COP(=S)(OC)SCN1C(=O)c2ccccc2C1=O`, the relative growth was 1.04 in the assay on Community 7; 1.02 in the assay on Community 8; 1.04 with Community 9; 0.982 in [1]; 0.975 in [2]; 1.02 in assay [3]. Besides, the relative growth in [4] was 0.992; in [5], 1.03; in assay [6], 0.954; in assay [7], 1.06.

As to `OC(Cn1cncn1)(c1ccc(F)cc1)c1ccccc1F` (stereo not given), the relative growth was 0.819 with Community 7; 1.04 with Community 8; 1.08 in the assay on Community 9; 1.12 in [1]; 1.07 in [2]; 1.13 in [3]. The relative growth in [4] was 0.996; in [5], 1.08; in assay [6], 1.05; in assay [7], 1.05.

Regarding `CCOC(=O)CC(SP(=S)(OC)OC)C(=O)OCC` (stereo not given), the relative growth with Community 7 is 1.04; in the assay with Community 8 it was 0.99; with Community 9, 1.14; in [1], 1.02; in [2] it was 1.02; in assay [3] it was 1.02. For the same molecule, the relative growth in [4] is 1; in assay [5], 1.06; in [6], 1.1; in assay [7], 1.02.

On to `COP(N)(=O)SC` (stereo not given), for which the relative growth with Community 7 is 1.34; with Community 8, 0.924; in the assay on Community 9, 0.575 (active); in [1] it was 0.117 (active); in assay [2], 0.952; in [3], 1.01. Further, the relative growth was 0.992 in [4], 0.856 in assay [5], 1.03 in assay [6] and 0.194 (active) in assay [7].

`CS(=O)(=O)NC(=O)c1cc(Oc2ccc(C(F)(F)F)cc2Cl)ccc1[N+](=O)[O-]`: the relative growth in the assay with Community 7 is 1.04; in the assay with Community 8 it was 1.05; in the assay on Community 9 it was 1.07; in assay [1] it was 1.06; in assay [2] it was 1.02; in [3] it was 1.04. For the same molecule, the relative growth was 1.03 in assay [4], 1.02 in assay [5], 0.957 in assay [6] and 1.03 in assay [7].

For `CON(C)C(=O)Nc1ccc(Cl)c(Cl)c1`, the relative growth is 1.01 in the assay with Community 7; 1.07 with Community 8; 1.03 in the assay on Community 9; 1.01 in assay [1]; 0.923 in [2]; 0.961 in assay [3]. For the same molecule, the relative growth in assay [4] was 1.05; in assay [5], 0.908; in [6] it was 1.04; in assay [7] it was 1.

On to `CC1(C(=O)Nc2ccc(O)c(Cl)c2Cl)CCCCC1`, for which the relative growth with Community 7 is 1; with Community 8, 0.942; in the assay with Community 9, 1.1; in [1], 0.982; in assay [2], 0.979; in assay [3] it was 0.654 (active). The relative growth in [4] was 0.995; in [5] it was 0.99; in [6], 1.04; in assay [7], 0.954.

Turning to `CC(C)NC(=O)N1CC(=O)N(c2cc(Cl)cc(Cl)c2)C1=O`, the relative growth with Community 7 was 1.07; in the assay on Community 8 it was 0.959; in the assay on Community 9, 0.94; in assay [1] it was 0.854; in assay [2], 0.973; in assay [3] it was 0.959. Besides, the relative growth in assay [4] is 0.984; in [5], 0.961; in assay [6], 1.02; in assay [7] it was 0.996.

For the molecule `Cc1cc(C2CC2)nc(Nc2ccccc2)n1`, the relative growth in the assay with Community 7 was 0.89; in the assay with Community 8, 1.05; in the assay with Community 9 it was 0.939; in [1] it was 0.951; in assay [2], 0.86; in assay [3] it was 1.1. In addition, the relative growth is 1.05 in [4], 0.946 in [5], 1.04 in assay [6] and 0.619 (active) in [7].

As to `CC[C@H]1CCC[C@H](O[C@H]2CC[C@H](N(C)C)[C@@H](C)O2)[C@@H](C)C(=O)C2=C[C@@H]3[C@@H](C=C(C)[C@@H]4C[C@@H](O[C@@H]5O[C@@H](C)[C@H](OC)[C@@H](OC)[C@H]5OC)C[C@@H]34)[C@@H]2CC(=O)O1.CC[C@H]1CCC[C@H](O[C@H]2CC[C@H](N(C)C)[C@@H](C)O2)[C@@H](C)C(=O)C2=C[C@H]3[C@@H]4C[C@H](O[C@@H]5O[C@@H](C)[C@H](OC)[C@@H](OC)[C@H]5OC)C[C@H]4C=C[C@H]3C2CC(=O)O1`, the relative growth with Community 7 was 1.36; in the assay on Community 8, 0.95; in the assay with Community 9 it was 0.711; in assay [1], 0.859; in assay [2], 0.951; in assay [3] it was 1.06. Moreover, the relative growth in assay [4] is 0.985; in [5], 0.965; in [6], 1.14; in assay [7], 0.832.

As for `Oc1ccc(Cl)cc1Cc1cc(Cl)ccc1O`, the relative growth in the assay with Community 7 is 0.862; in the assay on Community 8 it was 0.654 (active); with Community 9 it was 0.327 (active); in [1], 0.0108 (active); in assay [2] it was 0.00242 (active); in assay [3], 0.0173 (active). In addition, the relative growth is 0.869 in assay [4], 0.731 (active) in assay [5], 0.00429 (active) in [6] and 0.00339 (active) in assay [7].
